Test results taken from PubChem BioAssay AID602291 (National Center for Advancing Translational Sciences (NCATS), 2012).
Active and inactive are the calls of the source.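 The calls were made as follows: active = cells show a rise in impedance after compound treatment, with no numeric cutoff stated; inactive = no rise in impedance seen.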

molecular target: Relaxin receptor 1 (Homo sapiens) (UniProt Q9HBX9); assay: qHTS Assay for Agonists of the Relaxin Receptor RXFP1: Cell Impedance; conditions: HEK293-RXFP1 cell impedance, xCELLigence, 500 nM time course; at 0.5 µM; active compounds read high
Excerpt: The relaxin hormone is involved in the variety of biological functions in normal tissues and diseases. The role of relaxin is well-established in female reproduction and parturition, mammary gland and endometrial development, maintenance of myometrial quiescence during pregnancy. Relaxin signaling through its G protein-coupled receptor (GPCR) RXFP1 results in ECM remodeling through regulation of collagen deposition, cell invasiveness, proliferation and overall tissue homeostasis. […] Recombinant human relaxin (rhRlx) is currently being tested in clinical trials as a protective agent in congestive heart failure, in treating severe preeclampsia, and as an anti-fibrotic agent in systemic sclerosis.
Upon relaxin binding RXFP1 activation leads to the activation of adenylate cyclase (AC) via Gs. cAMP will activate PKA, which phosphorylates many signaling proteins. Thus, detection of cAMP increase is an easy and reliable indication of relaxin receptor activation. To screen for agonists of the relaxin receptor, a HEK293T cell line stably transfected with RXFP1 was used. RXFP1 activation was assayed by changes in cAMP levels as detected with a time-resolved fluorescence energy transfer (TR-FRET) cAMP detection kit.
After the primary screen and rounds of SAR, a probe and analog were identified. It was previously shown that relaxin increases cell impedance in RXFP1 transfected cells. A cell line stably transfected with RXFP1 receptor HEK293-RXFP1 was used for cell impedance assay to confirm relaxin-like properties of the compounds.
NIH Chemical Genomics Center [NCGC]
NIH Molecular Libraries Probe Production Centers Network [MLPCN]
Assay Submitter (PI): Alexander Agoulnik
To equilibrate the plates, 100 microL of test media (DMEM, 1% FBS, 1x Pen/Strep) was added to each well of E Plate 16 (Roche Diagnostics, Indianapolis, IN) and the plate was incubated at room temperature for 30 minutes at which point baseline impedance was measures. Then 20,000 HEK293-RXFP1 cell or HEK293 cells (parental control cell line) were added per well in a volume of 100 microL test media and allowed to sediment at room temperature for 30 minutes. The plate was placed into xCELLigence RTCA DP Instrument in the CO2 incubator overnight to allow the cells to attach. Relaxin (10 ng/mL), vehicle, or compounds 500 nM were added to the wells and the cellular impedance was measured every 10-30 seconds for 1 hour.

Sequence of Relaxin receptor 1 (Homo sapiens) (Q9HBX9 whole entry, looked up): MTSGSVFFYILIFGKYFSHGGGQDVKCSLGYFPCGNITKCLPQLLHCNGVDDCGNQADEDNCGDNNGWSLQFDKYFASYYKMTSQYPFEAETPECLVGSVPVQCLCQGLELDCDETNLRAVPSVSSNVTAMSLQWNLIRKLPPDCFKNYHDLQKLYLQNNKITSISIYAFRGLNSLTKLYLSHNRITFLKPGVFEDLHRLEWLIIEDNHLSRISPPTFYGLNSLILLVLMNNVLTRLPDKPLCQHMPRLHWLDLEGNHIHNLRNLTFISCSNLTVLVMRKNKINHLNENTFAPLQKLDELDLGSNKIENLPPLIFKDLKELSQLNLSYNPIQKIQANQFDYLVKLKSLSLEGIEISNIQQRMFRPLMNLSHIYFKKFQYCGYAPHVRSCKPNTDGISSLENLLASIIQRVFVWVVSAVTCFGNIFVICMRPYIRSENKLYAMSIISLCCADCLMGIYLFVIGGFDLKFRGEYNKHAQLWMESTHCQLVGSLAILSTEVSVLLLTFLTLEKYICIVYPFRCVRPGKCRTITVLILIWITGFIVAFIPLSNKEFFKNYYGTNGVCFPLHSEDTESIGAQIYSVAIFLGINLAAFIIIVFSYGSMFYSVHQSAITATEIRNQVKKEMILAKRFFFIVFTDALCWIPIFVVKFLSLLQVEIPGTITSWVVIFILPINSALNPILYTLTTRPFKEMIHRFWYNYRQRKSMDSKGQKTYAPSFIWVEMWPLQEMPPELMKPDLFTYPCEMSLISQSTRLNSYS

Impedance increase (% of relaxin), active:
CCOc1ccccc1C(=O)Nc1ccccc1C(=O)Nc1cccc(C(F)(F)F)c1 67%
CCOc1ccccc1C(=O)Nc1ccccc1C(=O)Nc1cccc(S(=O)(=O)C(F)(F)F)c1 31.2%
CC(C)Oc1ccccc1C(=O)Nc1ccccc1C(=O)Nc1cccc(S(=O)(=O)C(F)(F)F)c1 46.7%
CCCCOc1ccccc1C(=O)Nc1ccccc1C(=O)Nc1cccc(S(=O)(=O)C(F)(F)F)c1 39.5%
